# The whole screen tested about 330,000 compounds, of which about 1,900 (0.58%) were called active. This excerpt belongs to a sample that is enriched for actives. Unmarked numbers belong to inactive results.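 Rule for the calls: active = inhibition of aptamer binding above 40%, roughly 3 SD of noise, on plates passing a quality check; inactive = the rest.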
# Target: Beta-adrenergic receptor kinase 1 (Homo sapiens) (UniProt P25098)
# Assay: compounds blocking aptamer binding on GRK2 – biochemical, human GRK2, bead flow cytometry, HTS, primary screen (AID 488847);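 note: median bead fluorescence of bound FAM aptamer so fluorescent compounds give negative values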
# Details: FAM-aptamer displacement from GRK2, at 10 µM, stronger effect = higher value
# Chain of Beta-adrenergic receptor kinase 1 (Homo sapiens) (P25098 whole entry, looked up): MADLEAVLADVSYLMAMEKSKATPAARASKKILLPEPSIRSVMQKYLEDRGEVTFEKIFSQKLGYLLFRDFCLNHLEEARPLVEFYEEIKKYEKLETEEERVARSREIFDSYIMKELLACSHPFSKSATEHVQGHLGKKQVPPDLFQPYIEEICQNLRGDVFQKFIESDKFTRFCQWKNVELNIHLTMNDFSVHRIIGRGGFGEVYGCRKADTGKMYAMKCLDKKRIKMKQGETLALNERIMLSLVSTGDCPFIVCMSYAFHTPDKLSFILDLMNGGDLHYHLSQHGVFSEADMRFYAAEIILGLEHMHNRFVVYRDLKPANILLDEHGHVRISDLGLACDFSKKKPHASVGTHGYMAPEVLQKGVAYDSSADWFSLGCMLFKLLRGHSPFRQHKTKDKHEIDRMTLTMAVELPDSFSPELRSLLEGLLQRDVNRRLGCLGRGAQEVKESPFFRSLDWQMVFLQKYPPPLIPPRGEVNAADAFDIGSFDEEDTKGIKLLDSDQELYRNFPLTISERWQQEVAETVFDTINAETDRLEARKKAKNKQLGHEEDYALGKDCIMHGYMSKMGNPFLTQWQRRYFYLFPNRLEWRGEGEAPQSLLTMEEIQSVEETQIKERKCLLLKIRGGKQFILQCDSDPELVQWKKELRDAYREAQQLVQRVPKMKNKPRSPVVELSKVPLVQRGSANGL
row,Compound,inhibition of aptamer binding
1,COc1ccc(NC(=O)COc2ccc(C(=O)OCC(=O)N(C)C3CCS(=O)(=O)C3)cc2OC)cc1 (stereo not given),3%
2,CC(C)CN(C(=O)COC(=O)c1ccc2ccccc2c1)c1c(N)n(Cc2ccccc2)c(=O)[nH]c1=O,0%
3,Cc1cccc(C(=O)OCC(=O)Nc2sc3c(c2C#N)CCC3)c1,6%
4,Cc1ccc(-c2nc(CS(=O)CC(=O)NC3CCCC3)c(C)o2)cc1 (stereo not given),0%
5,C=CC1=C(C(=O)O)N2C(=O)[C@@H](NC(=O)/C(=N/OCC(=O)O)c3csc(N)n3)[C@H]2SC1,0%
6,CC[C@@H](C)[C@@H]1CN([C@@H](C)CN2CCC[C@H]2CN2C(N)=NC[C@H]2C(C)C)C(=N)N1CCc1ccc(Cl)c(Cl)c1,0%
7,C=CC1=C(C(=O)O)N2C(=O)[C@@H](NC(=O)/C(=N\OCC(=O)O)c3csc(N)n3)[C@H]2SC1,66% (active)
8,COc1ccc(CNC(=O)COc2ccccc2C(=O)c2cnn(-c3ccccc3)c2)cc1OC,1%
9,COc1ccc(C(=O)CCC(=O)Nc2ccc(Cl)cc2)cc1,1%
10,C=CC[C@@H](CC(=O)N[C@@H](CO)Cc1ccccc1)C(=O)NCCOC(=O)[C@@H](CC=C)CC(=O)OC(C)(C)C,94% (active)
11,CC[N+](C)(CC)CCC[n+]1c(-c2ccccc2)c2cc(N)ccc2c2ccc(N)cc21,62% (active)
12,CCOC(=O)C1CCCN(CCSc2ccc(C)cc2)C1 (stereo not given),0%
13,CCC(=O)c1ccc(OCC(=O)OCC(=O)N2CCc3ccccc3C2)cc1,3%
14,CC1CCC(NC(=O)c2ccc(N3CCCC3=O)cc2)CC1 (stereo not given),0%
15,Cc1cc(C)n(C(=O)c2ccc(S(=O)(=O)N3CCCC3)cc2)n1,2%
16,c1ccc(CC2CCN(c3nc4ccccc4n4cnnc34)CC2)cc1,0%
17,CONC(=O)c1cc(OCC(F)(F)F)ccc1OCC(F)(F)F,0%
18,C=CCNC(=O)CC12CC3CC(C1)CC(CC(=O)NCC=C)(C3)C2,1%
19,O=c1[nH]c(SCc2ccccc2)nnc1-c1ccccc1,80% (active)
20,O=C(NCc1ccccc1)[C@H]1C[C@@H]1[C@H](NP(=O)(c1ccccc1)c1ccccc1)c1ccccc1,0%
21,OC(COc1ccc2c(c1)CCC2)CN1CCN(c2cccc(Cl)c2)CC1 (stereo not given),0%
22,O=C(COC(=O)c1ccccc1)Nc1cccc(S(=O)(=O)N2CCOCC2)c1,1%
23,CCOC(=O)c1sc2nc(CSc3ccccc3)[nH]c(=O)c2c1C,75% (active)

row,Compound,inhibition of aptamer binding
1,O=C(N/N=C/C=C/c1ccco1)c1cccs1,7%
2,Cc1ccc(/C=C2/SC(=S)N(CCC(=O)NCCCN3CCOCC3)C2=O)cc1,5%
3,CCNc1nc(NC(C)C)nc(OCCOC(=O)c2ccccc2)n1,0%
4,O=C(CCNC(=O)c1ccccc1)NN=Cc1ccc(Br)o1,58% (active)
5,O=C(COC(=O)c1ccc(O)cc1O)c1ccc2c(c1)OCCO2,44% (active)
6,COc1ccccc1N1CCN(CC(=O)Nc2ccnn2C2CCCC2)CC1,0%
7,CCN1/C(=C\c2ccc3ccccc3[n+]2CC)Sc2cc(C)ccc21,96% (active)
8,O=C(CSc1ccccc1)Nc1cccc(S(=O)(=O)N2CCOCC2)c1,2%
9,CCOc1ccc(C(=O)NCCCN2CCCC2=O)cc1,2%
10,Cc1cccc(NC(=S)NCc2ccc3[nH]c4c(c3c2)CCCC4)c1,0%
11,CN(CC(=O)O)C(=O)c1ccccc1,1%
12,CC(C)(C)NC(=O)Cn1nnc(-c2ccccc2Cl)n1,2%
13,Cc1ccc(OCC(=O)Oc2ccccc2[N+](=O)[O-])cc1,1%
14,O=S(=O)(c1ccc(OCC(O)CN2CCN(c3ccccc3Cl)CC2)cc1)N1CCOCC1 (stereo not given),0%
15,COc1cc(C(=O)Nn2c(CC(C)C)nc3ccccc3c2=O)cc(OC)c1OC,0%
16,Cc1ccc(-c2cc(C(=O)NC3CCN(Cc4ccccc4)CC3)c3ccccc3n2)cc1,0%
17,COc1ccc(C(=O)NCCNc2ccc([N+](=O)[O-])cn2)cc1,45% (active)
18,COc1ccc(Nc2nc(-c3cccnc3)nc3ccccc23)cn1,60% (active)
19,CCCCN(C(=O)c1ccc(C)o1)c1c(N)n(CCCC)c(=O)[nH]c1=O,0%
20,S=C(Nc1cccnc1)Nc1ccccn1,1%
21,Cc1ccc(C(=O)OCC(=O)N2CC(C)CC(C)C2)cc1S(=O)(=O)N1CCCCC1 (stereo not given),2%
22,N#Cc1c(-c2ccccc2)nc(SCc2ccc([N+](=O)[O-])cc2)[nH]c1=O,5%

# — PubChem BioAssay AID488847 (NMMLSC, 2010)
